Source: PubChem BioAssay (EPA / NIEHS)
The source made the active and inactive calls. How the source made its calls: active means hit-call score of the fitted dose curve at least 0.9, where 1 is the maximum; inactive means score below 0.9.

Assay: APR_HepG2_P-H2AX_24hr: Apredica 24-hour HepG2 Assay for H2AX Phosphorylation (AID 2282920)
Conditions: high-content imaging, actives raise or lower the signal
Procedure: APR_HepG2_24hr is a cell-based, multiplexed-readout assay that uses HepG2, a human liver cell line, with measurements taken at 24 hours after chemical dosing in a 384-well plate.APR_HepG2_P-H2AX_24hr is one of 10 assay component(s) measured or calculated from the APR_HepG2_24hr assay. It is designed to make measurements of dna content, a form of viability reporter, as detected with fluorescence intensity signals by HCS Fluorescent Imaging technology.Data from the assay component APR_HepG2_P-H2AX_24hr was analyzed into 1 assay endpoint. This assay endpoint, APR_HepG2_P-H2AX_24hr, was analyzed with bidirectional fitting relative to DMSO as the negative control and baseline of activity. Using a type of viability reporter, measures of protein for gain or loss-of-signal activity can be used to understand the signaling at the pathway-level as they relate to the gene . Furthermore, this assay endpoint can be referred to as a primary readout, because this assay has produced multiple assay endpoints where this one serves a signaling function. To generalize the intended target to other relatable targets, this assay endpoint is annotated to the dna binding intended target family, where the subfamily is cellular response to DNA damage stimulus.
Cells were treated with dimethyl sulfoxide (DMSO) as a solvent control at a final concentration of 0.5% v/v or with compounds in DMSO with a resulting final DMSO concentration of 0.5% v/v. Compound treatment was done at concentrations of 0.39, 0.78, 1.56, 3.12, 6.24, 12.5, 25, 50, 100, and 200 uM in duplicate on each plate. Cells were treated with compounds for 1, 24, or 72 hr. Carbonyl […] m-chloro-phenylhydrazone (CCCP) and taxol were used as positive controls for mitochondrial function and cytoskeletal stability, respectively; DMSO served as the negative control for this experiment. Cells were fixed by the direct addition of 50 uL formaldehyde in Hank's Balanced Salt Solution (HBSS) to a final concentration of 3.7%. After incubation in the fixation medium for 30 min at room temperature (293-298 K), cells were rinsed twice with HBSS and treated with cell permeabilization buffer (16 uL of 0.5% Triton X-100) for 10 min at room temperature (293-298 K) before labeling. For mitochondrial membrane potential and mitochondrial measurements, pre-fixed cells were incubated with 50 uL of MitoTracker Red CMXRos (Invitrogen) at a concentration of 250 nM for 30 min before fixation. In the remaining cases, post-fixed cells were labeled by incubation with a multiplexed mixture of primary antibodies in HBSS for 60 min at room temperature (293-298 K) to detect immunoreactivity of c-Jun (1:500), phospho-histone H3 (1:100), phospho-histone H2A.x (1:200), p53 (1:400), alpha-tubulin (1:200) and Hoechst 33342 (2 ug/mL). Cells were labeled for multiplexed imaging on two separate plates: a) Hoechst 33342, MitoTracker Red, phospho-histone H3, and alpha-tubulin, and b) Hoechst 33342, phospho-histone H2A.x, and c-Jun. A final rinse with HBSS (50 uL) was performed before analysis. The primary and secondary antibodies for the proteins were phospho-histone H3 (rabbit anti-phospho-histone H3 and FITC-donkey anti-rabbit IgG), phospho-histone H2A.x (mouse anti-phospho-histone H2A.x and FITC-donkey anti-mouse IgG), c-Jun (rabbit anti-phospho-c-Jun and Cy3-donkey anti-rabbit IgG), p53 (sheep anti-p53 and Cy5-donkey anti-sheep IgG), alpha-tubulin (mouse anti-alpha-tubulin and Cy5-donkey anti-mouse IgG). These antibodies are available as the CellCiphr HepG2 assay kit (Millipore).Digital images of each well were captured using a Cellomics ArrayScan VTI (Thermo Scientific Cellomics) (0.8 NA objective, 0.63x optical coupler, and XF-93 filter set) at 20x magnification. The images were acquired using the autofocus feature of the ArrayScan instrument, which entails the following steps. First, the camera focuses on channel 1 (Hoechst 33342), where nuclei are identified. Second, a Z offset of 1 um is used for capturing mitochondria (MitoTracker Red). […]

Row | SMILES | outcome | AC50
1 | N#Cc1ccc(N(CC(N)=O)CC(F)(F)F)cc1C(F)(F)F | inactive | 
2 | CCCCCCOC(=O)c1ccccc1C(=O)OCCCCCC | inactive | 
3 | CO/C=C(/C(=O)OC)c1ccccc1COc1cccc(C(F)(F)F)n1 | inactive | 
4 | ClC1=C(Cl)[C@]2(Cl)[C@@H]3[C@@H](Cl)[C@H]4O[C@H]4[C@@H]3C1(Cl)C2(Cl)Cl |  | 62.3 µM (active)
5 | C=CC(=O)NCNC(=O)C=C | inactive | 
6 | CCCCCCCCCc1ccc(O)cc1 | inactive | 
7 | ClC1=C(Cl)[C@]2(Cl)[C@@H]3[C@H]4C[C@H]([C@@H]5O[C@H]45)[C@@H]3[C@@]1(Cl)C2(Cl)Cl | inactive | 
8 | CC1=C2C[C@H]3[C@@H](CC=C4C[C@@H](O)CC[C@@]43C)[C@@H]2CC[C@]12O[C@@H]1C[C@H](C)CN[C@H]1[C@H]2C |  | 33.4 µM (active)
9 | CC#Cc1cc(C)nc(Nc2ccccc2)n1 | inactive | 
10 | Cc1ccccc1O | inactive | 
11 | O=C(N[C@H]1CN2CCC1CC2)c1cc2ccoc2cn1 | inactive | 
12 | ClC(Cl)=C(c1ccc(Cl)cc1)c1ccc(Cl)cc1 |  | 53.7 µM (active)
13 | O=S(=O)(O)C(F)(F)C(F)(F)C(F)(F)C(F)(F)F | inactive | 
14 | Cc1ccc(O)c(C)c1 | inactive | 
15 | O=C(O)C(F)(F)C(F)(F)C(F)(F)C(F)(F)C(F)(F)F | inactive | 
16 | CCCCCCCCOC(=O)c1ccccc1C(=O)OCCCCCCCC | inactive | 
17 | CCCN(CCC)N=O | inactive | 
18 | c1ccc(-c2ccccc2)cc1 | inactive | 
19 | CC(C)(O)C(=O)Nc1ccc([N+](=O)[O-])c(C(F)(F)F)c1 | inactive | 
20 | Oc1ccc(Cl)cc1Cl | inactive | 

Row | SMILES | outcome | AC50
21 | CCCCCCCCCC[N+](C)(C)CCCCCCCCCC |  | 6.27 µM (active)
22 | O=C(NC(=O)c1cc(F)c(F)cc1Cl)Nc1cc(F)ccc1N1CCC(C(=O)O)CC1 | inactive | 
23 | CN(C)CCO | inactive | 
24 | Clc1ccc(Cl)cc1 | inactive | 
25 | Cc1ccccc1[N+](=O)[O-] | inactive | 
26 | Cc1ccccc1CO[C@@H]1C[C@@]2(C(C)C)CC[C@]1(C)O2 | inactive | 
27 | CN(C)c1nc(=O)n(C2CCCCC2)c(=O)n1C | inactive | 
28 | CCOC(=O)C(O)(c1ccc(Cl)cc1)c1ccc(Cl)cc1 |  | 77.5 µM (active)
29 | CCNc1nc(NC(C)C)nc(SC)n1 | inactive | 
30 | CCC(C)c1cc([N+](=O)[O-])cc([N+](=O)[O-])c1O (stereo not given) |  | 67.4 µM (active)
31 | Cc1cc(O)ccc1Cl | inactive | 
32 | Cc1cccc(C)c1N | inactive | 
33 | O=C(O)C(F)(F)C(F)(F)C(F)(F)C(F)(F)C(F)(F)C(F)(F)C(F)(F)C(F)(F)F | inactive | 
34 | Cc1cccc([N+](=O)[O-])c1 | inactive | 
35 | ClC1=C(Cl)[C@]2(Cl)[C@@H]3[C@@H]4C[C@@H]([C@H]5O[C@@H]45)[C@@H]3[C@@]1(Cl)C2(Cl)Cl | inactive | 
36 | C[C@]12CCC(=O)C=C1CC[C@@H]1[C@@H]2CC[C@@]2(C)[C@H]1CC[C@]2(C)O | inactive | 
37 | O=C(O)C(F)(F)C(F)(F)C(F)(F)C(F)(F)C(F)(F)C(F)(F)C(F)(F)C(F)(F)C(F)(F)F |  | 113 µM (active)
38 | NS(=O)(=O)C(F)(F)C(F)(F)C(F)(F)C(F)(F)C(F)(F)C(F)(F)C(F)(F)C(F)(F)F |  | 100 µM (active)
39 | CCC(C)(c1ccc(O)cc1)c1ccc(O)cc1 |  | 104 µM (active)
40 | Oc1ccc(C(c2ccc(O)cc2)(C(F)(F)F)C(F)(F)F)cc1 | inactive | 
